This is a sample that favours compounds with a hit; in the whole collection about 10% have one here.
CtBP-E1A inh: blocks the CtBP interaction with E1A. hit rate 0.49% among 340,000. AlphaScreen GST-E1A/His-CtBP binding, 1536-well; active compounds read low. AID 651724. activity change, % (test concentration not listed); in the data active means activity change below about -65%; inconclusive means mostly about -30% to -63%; further: on the % scale 0 is the no-effect control and ±100 the full control effect
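In 5 uL wells, 23 nL compound meets equimolar GST-E1A and His-CtBP (5X stock 125 nM each) for 2 h, 37 °C. Beads (5X, 50 ug/mL) then 1 h, 37 °C, dark.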
JMJD2A Tudor: blocks the human JMJD2A Tudor domain; hit rate 4.4% among 390,000; AID 504339; O75164; AlphaScreen JMJD2A-Tudor / H3K4me3 peptide binding; Potency, µM (highest dose often 114 µM), inactives show at the top dose activity change, negative = inhibition, actives largely listed as inhibitors; further: potency means the concentration at half of the fitted maximal effect; on the % scale 0 is the no-effect control and ±100 the full control effect; nearly all actives have a fitted effect of over 50% in size
BAZ2B block: BAZ2B (human) inhibition | hit rate 4.4% among 360,000 | Q9UIF8 | AlphaScreen BAZ2B-H3K14Ac peptide displacement | Potency, µM (titrated, usually from 114 µM), for the others: at the top dose activity change, negative = inhibition, hits mostly inhibitors; further: potency means the concentration at half of the fitted maximal effect; on the % scale 0 is the no-effect control and ±100 the full control effect; nearly all actives have a fitted effect of over 60% in size
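AlphaScreen luminescence quantifies BAZ2B engagement of H3K14Ac peptide; the protein and biotinylated peptide are both at 50 nM final, buffer PBS pH 7.4 with 0.01% Tween-20, all steps at room temperature.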
Six1-Eya2 blk: inhibitors of human Six1/Eya2 interaction; AlphaScreen GST-Six1/His-Eya2 binding, biochemical; active compounds read low; activity change, % (test concentration not listed); hit rate 0.56% among 360,000; AID 651725; in the data active means activity change below about -65%; inconclusive means mostly about -30% to -63%; further: on the % scale 0 is the no-effect control and ±100 the full control effect
Target sequence (O00167 whole entry, looked up): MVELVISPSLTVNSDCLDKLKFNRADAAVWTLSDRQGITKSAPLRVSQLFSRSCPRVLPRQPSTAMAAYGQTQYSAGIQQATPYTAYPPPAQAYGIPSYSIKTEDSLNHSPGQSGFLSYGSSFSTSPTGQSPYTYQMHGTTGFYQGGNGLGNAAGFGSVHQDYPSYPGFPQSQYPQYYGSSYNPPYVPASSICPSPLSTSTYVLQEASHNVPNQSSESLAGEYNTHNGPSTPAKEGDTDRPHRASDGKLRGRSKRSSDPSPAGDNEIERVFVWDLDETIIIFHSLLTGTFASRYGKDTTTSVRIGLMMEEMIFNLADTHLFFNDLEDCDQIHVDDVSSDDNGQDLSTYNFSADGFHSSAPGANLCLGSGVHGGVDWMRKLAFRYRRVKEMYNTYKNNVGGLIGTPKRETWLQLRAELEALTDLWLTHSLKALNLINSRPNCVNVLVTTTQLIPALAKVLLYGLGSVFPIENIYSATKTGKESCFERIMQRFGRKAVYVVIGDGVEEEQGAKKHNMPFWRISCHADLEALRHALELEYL
Target sequence (Q15475 whole entry, looked up): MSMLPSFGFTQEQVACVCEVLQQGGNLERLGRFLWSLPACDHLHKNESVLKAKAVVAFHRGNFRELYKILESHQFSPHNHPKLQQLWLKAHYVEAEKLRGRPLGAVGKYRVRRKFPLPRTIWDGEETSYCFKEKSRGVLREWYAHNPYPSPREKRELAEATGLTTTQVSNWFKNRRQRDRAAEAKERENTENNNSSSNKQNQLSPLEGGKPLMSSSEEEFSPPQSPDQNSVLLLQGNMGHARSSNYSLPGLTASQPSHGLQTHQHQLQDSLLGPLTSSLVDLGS
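Compounds are tested against tagged Six1 and Eya2 proteins bridged by glutathione donor and nickel acceptor beads; after a one-hour incubation at 37 °C without light, AlphaScreen emission is recorded.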
G9a block: G9a (human) methyltransferase inhibition; Q96KQ7; G9a H3K9 monomethylation, AlphaScreen, 2 h; Potency, µM (highest dose often 102 µM), for the others: top-dose activity, negative = inhibition, hits mostly inhibitors; hit rate 8.8% among 350,000; further: potency means the concentration at half of the fitted maximal effect; on the % scale 0 is the no-effect control and ±100 the full control effect; nearly all actives have a fitted effect of over 75% in size
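Quantitative HTS format: methyltransferase activity on a biotin-tagged H3K9 peptide is measured by AlphaScreen, using a rabbit anti-monomethyl-H3K9 antibody with streptavidin donor and anti-IgG acceptor beads. Final levels are 20 nM enzyme, 500 nM peptide, 20 uM SAM; 2 h RT.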
HP1b chromo inh: HP1-beta chromodomain-methylated histone interaction inhibition. P83916. AlphaScreen HP1-beta / biotin-H3K9me3 peptide binding. Potency, µM (doses to about 114 µM), inactives show at the top dose activity change, negative = inhibition, actives largely listed as inhibitors. hit rate 0.56% among 390,000. AID 540317; further: potency means the concentration at half of the fitted maximal effect; nearly all actives have a fitted effect of over 70% in size
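HP1-beta protein (50 nM final) preincubated 30 min at room temperature with biotinylated H3(1-18)K9me3 peptide (50 nM) in PBS pH 7.4, 0.01% Tween-20, then compound added for 30 min. AlphaScreen streptavidin donor/nickel chelate acceptor beads (10 ug/mL final), 30 min dark, luminescence read.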
* = called active by the depositor; ? = inconclusive; nt = no result shown; ! = a repeat was not active; [ ] = dose if it differs, or a comment. Unless noted, the call rests on the fitted dose curve; in most records, active means well fitted inhibition curve with a large enough effect; inconclusive means small, poorly fitted or top-dose-only effect; inactive means no such curve, though single readings can be large or run the other way.

SMILES | CtBP-E1A inh | JMJD2A Tudor | BAZ2B block | Six1-Eya2 blk | G9a block | HP1b chromo inh
CN(C)S(=O)(=O)N1CCC(n2cnc3cccnc32)CC1 | nt | -1% | 0% | nt | 0%[59 µM] | 37%
CC1CCCC(C)N1C(=C(Cl)Cl)C(=C1SCCS1)[N+](=O)[O-] (stereo not drawn) | nt | -19%[11.4 µM] | 18µM* | ? | 35µM* | ?
Cc1cccc(CNC(=O)CS(=O)(=O)c2cccc3nsnc23)c1 | nt | -30% | -1% | nt | 30%[59 µM] | 12%[57 µM]
O=C1c2c(O)cc(O)cc2O[C@H](c2ccc(O)c(O)c2)[C@H]1O | -1 | -14% | ? | 0 | 10µM* | 19%
CCOC(=O)c1ccc(CN(Cc2ccccc2)S(=O)(=O)c2ccc(C)cc2)cc1 | nt | -22% | 5% | nt | 66%[59 µM] | 94%
Cc1ncc(CO)c2c1Oc1nc(-c3ccccc3Cl)nc(SCc3ccccc3F)c1C2 | nt | -16% | -16% | nt | -11%[59 µM] | 7%
Nc1ccc(N2CCOCC2)c(Cl)c1 | -1 | -7%[11.4 µM] | -37% | -3 | ? | -28%
CC(=O)Nc1cccc(O)c1 | 9 | -10% | 7% | 0 | -2%[0.501 µM] | 66%
CS(=O)(=O)c1ccccc1-c1nnc(NC(=O)Cc2ccccc2)o1 | -8 | 79µM* | 25µM* | ? | ? | 8%
Cc1ccc(NC(=O)C2(c3ccccc3)CCOCC2)cc1 | 3 | 50µM* | -9% | 10 | 7% | -6%
Cc1cc(NC(=O)CSc2c(C)[nH]c3ccccc23)no1 | 0 | -13% | -8% | -3 | 50µM* | 37%
Cc1cc(C)nc(N=Nc2c(O)n(Cc3ccc(Cl)cc3)c3ccccc23)n1 | 3 | -26% | -6% | 3 | 3%[59 µM] | 4%
CCCn1c(=O)c2ccccc2n2c(SCCOc3ccc(OC)cc3)nnc12 | -2 | -7% | 2% | -7 | -5%[59 µM] | 3%
O=C(O)CC1CCCc2ccccc2C1O (stereo not drawn) | nt | nt | nt | nt | 29%[59 µM] | nt
CC1CCN(c2nc(Cl)nc(Nc3ccc([N+](=O)[O-])cc3)n2)CC1 | 1 | ? | ? | -1 | 45µM* | -17%
Cc1c(P(=S)(c2ccccc2)c2ccccc2)c2ccccc2n1C(=O)Cc1ccccc1 | nt | -7% | nt | nt | nt | nt
CCOc1cc(CNc2ccc(O)cc2)ccc1OCc1ccc(Cl)cc1 | nt | -36% | -33% | nt | ? | ?
O=C(CSc1ncccn1)N/N=C/c1ccc2c(c1)OCO2 | -13 | -18% | -14% | -1 | 49% | 30%
CCc1ccc2[nH]c(O)c(N=NC3=NC(=O)CS3)c2c1 | 0 | -4%[11.4 µM] | 40µM* | -3 | ? | -11%
CCOC(=O)c1cc(CNC(=O)c2c(C)oc3c2CCCC3)c(C)o1 | 0 | -30% | ? | -2 | 50µM* | -9%
CC(C)CCNC(=O)CCn1c(=S)oc2ccccc21 | 2 | -8% | 11% | 9 | ? | 30%
COc1ccc(Cc2nc(-c3cccs3)no2)cc1OC | 7 | -2% | 0% | 1 | 50µM* | 36%
O=C(O)/C=C/C(=O)NCc1ccccn1 | -12 | 6% | ? | 6 | 45µM* | 37%
O=C(NCc1cccnc1)c1ccc(NC(=O)c2ccc(Br)cc2)cc1 | -3 | -33% | -13% | 0 | 45µM* | 35%
c1nc(SSc2ncnc3nc[nH]c23)c2[nH]cnc2n1 | 8 | 0.79µM* | nt | -12 | nt | ?
SMILES | CtBP-E1A inh | JMJD2A Tudor | BAZ2B block | Six1-Eya2 blk | G9a block | HP1b chromo inh
CCOc1ccc2nc(NC(=O)CN3C(=O)NC4(CCCC4)C3=O)sc2c1 | -5 | -23% | -2% | 4 | 50µM* | -1%
CCCOC(=O)c1c(NC(=O)C(C)Sc2nc(-c3ccccc3)cc(C(F)(F)F)n2)sc(C(=O)N(C)C)c1C (stereo not drawn) | nt | -14% | -1% | nt | 11µM* | 10%
CC1CC(C)CN(C(=O)COC(=O)c2cc([N+](=O)[O-])ccc2N2CCOCC2)C1 (stereo not drawn) | -1 | -25% | -11% | -9 | 79µM* | -1%
Cc1ccc(C)c(CN2C(=O)c3ccccc3S(=O)(=O)c3ccc(C(=O)NCc4ccccc4)cc32)c1 | nt | -7% | ? | nt | 10%[59 µM] | 37%
O=C(N/N=C/C=C/c1ccc([N+](=O)[O-])cc1)c1cccs1 | 0 | -30% | 50µM* | -3 | 40µM* | 25%
Cc1cc(C)nc(N/N=C/C2=C(O)CC(c3ccc(F)cc3)CC2=O)n1 (stereo not drawn) | nt | 32µM* | 22µM* | ? | 1% | 44%
CCOc1ccc(NC(=O)c2sc3nc(-c4ccc(OC)cc4)cn3c2C)cc1 | nt | -15% | -7% | nt | -3%[59 µM] | 17%[57 µM]
O=C(CCN1C(=O)/C(=C/c2cccs2)SC1=S)Nc1ccccn1 | -8 | -31% | ? | -13 | 3.2µM* | 9%
CNCCCOc1ccc(Cl)cc1C(C)(C)C | -3 | 45µM* | 32µM* | 4 | 14µM* | ?
NS(=O)(=O)c1ccc(N=C2C(=O)Nc3ccccc32)cc1 | 0 | -12% | -10% | 11 | nt | 70%
N#C/C(=C/Nc1ccccc1C(=O)O)C(N)=O | nt | -12% | -15% | -8 | nt | 8%[57 µM]
CC(C)NC(=O)CCCOc1ccc(Cl)cc1Cl | 8 | -5% | -4% | 2 | 14% | 31%
CC(=O)N1CCN(c2ccc(NCc3ccc(-c4ccc(Br)cc4)o3)cc2)CC1 | nt | 25µM* | nt | nt | nt | -22%
COc1cc(/C=N/NC(=O)CCN2CCN(C)CC2)cc2c1OCO2 | 10 | 0.79µM* | -12% | 9 | 38% | ?
COc1ccc(CCNc2oc(-c3ccccc3OC)nc2C#N)cc1 | -20 | ? | ? | ? | ? | -23%
CCCS(=O)(=O)NC(=O)C1(C)CCCN(C(=O)c2ccc3c(c2)OCO3)C1 (stereo not drawn) | 2 | nt | nt | 18 | nt | nt
FC(F)(F)c1cccc(Cn2c3[n+](c4ccc(C(F)(F)F)cc42)CCCCC3)c1 | 6 | -16% | -22% | 0 | 22µM* | 18%
Cc1c(Cl)cccc1NC(=O)NCc1ccc(F)cc1 | nt | -8% | -5% | 5 | 50µM* | 11%
CC(C)(C)c1ccc(-n2ncc3c2CCCC3NC(=O)c2cnccn2)cc1 (stereo not drawn) | -1 | -19% | -16%[57.1 µM] | -1 | -7% | 33%
COc1ccc(CCNC(=O)c2nn(C)c3c2CS(=O)(=O)c2ccccc2-3)cc1OC | nt | -17% | -4% | 5 | 4% | 31%
COc1ncc2nc(C)c(=O)n(Cc3cccs3)c2n1 | nt | nt | nt | nt | -38%[12.7 µM] | nt
COc1cc(C(=O)NCC(=O)OCC(=O)c2ccc[nH]2)cc(OC)c1OC | 2 | -9% | 0% | 3 | -1%[59 µM] | 46%
O=C(NCCc1ccccc1)C1CCCN(S(=O)(=O)c2cccc3nsnc23)C1 (stereo not drawn) | 0 | ? | -10% | 6 | 3%[59 µM] | 8%

Screens: PubChem, National Center for Advancing Translational Sciences (NCATS)
